Data from PubChem BioAssay AID1745849 (National Center for Advancing Translational Sciences (NCATS), 2022).
About 320 (15%) of roughly 2,100 compounds were called active. Another 52% or so got no clear call; they are omitted. Calls follow the shape of the dose curve; as a rule, active = well fitted cell-killing curve with a large enough effect; inconclusive = small, poorly fitted or top-dose-only effect, or effect the other way; inactive = flat fitted curve, though single readings scatter. The list shows a part of the results. A call without a number means that no potency is given here.

Assay: Viability Counterscreen for CMV-Luciferase Assay of Inhibitors of ATXN expression; also: nearly all actives have a fitted effect of over 55% in size
Conditions: HEK-293 CMV-luciferase cells viability, protease fluorescence, 24 h
How it was run: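 HEK-293 cells stably expressing a CMV-luciferase reporter were exposed to compounds at several concentrations for 24 hr at 37 degree C. Viability was read as Gly-Phe-AFC fluorescence (25 uM final, 30 min). SteadyGlo luminescence was then measured after 5 min.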
Potency is read from the fitted curve at half-maximal effect.

SMILES	Potency
CCN(CC)c1nc(-c2ccccn2)nc(-c2ccccc2)c1C#N	5.62 µM (active)
C/C(=N\Nc1cc(N2CCOCC2)nc(C)n1)c1cccc([N+](=O)[O-])c1	inactive
O=C(c1ccco1)N1CCN(c2ncnc3scc(-c4cccs4)c23)CC1	inactive
Cc1[nH]n2c(=O)cc(C(C)(C)C)nc2c1-c1ccccc1	11.2 µM (active)
Oc1c(C(Nc2ccccn2)c2cccnc2)cc(Cl)c2cccnc12 (configuration not stated)	inactive
CC1(C)Cc2c(c(-c3ccco3)nc3sc4c(NCCN5CCOCC5)ncnc4c23)CO1	inactive
O=C(N/N=C1\CCCc2c1[nH]c1ccc(Cl)cc21)c1ccncc1	inactive
COC1=C(C)C(O)=C(C(=O)/C=C/c2ccccc2)C(=O)C1(C)C	inactive
N#C/C(=C\Nc1ccc2cn[nH]c2c1)c1nc(-c2ccc(Cl)cc2)cs1	inactive
O=C(NCC(=O)N1CC(O)CC1C(=O)N1CCCC1C(=O)OCc1ccccc1)OCc1ccccc1 (configuration not stated)	inactive
Cc1cc(SCC(=O)N/N=C/c2ccc(O)cc2O)c(C)cc1Br	11.2 µM (active)
O=C(NN=Cc1ccc(O)cc1O)c1ccccc1NS(=O)(=O)c1cccs1	inactive
CCCCC(=O)NC(c1ccco1)c1cc(Cl)c2cccnc2c1O (configuration not stated)	inactive
Cc1cccn2c(Nc3ccccc3)c(-c3ccccn3)nc12	inactive
COc1ccc(-c2nc(CN3CCN(c4ncnc5ccccc45)CC3)c(C)o2)c(OC)c1	inactive
CCCCCC(=O)N/N=C(\C)c1ccccn1	inactive
O=C1C=C(NCCc2cc(Br)c(O)c(Br)c2)C(=O)c2ncccc21	8.91 µM (active)
CN1OC[C@@H]2CN[C@H](c3ccc(-c4cc5ccccc5o4)cc3)C[C@@H]21	inactive
CCCC(=O)Nc1c(C(=O)OCC)[nH]c2ccccc12	inactive
CC(=O)c1cccc(NC(=O)C2Cc3c(-c4cccc(C(C)=O)c4)ccnc3O2)c1 (configuration not stated)	inactive
C=CCNc1oc(-c2ccc(Cl)cc2)nc1C#N	inactive
O=C(CSc1ccc2ccccc2c1)Nc1nc2ccccc2[nH]1	inactive
O=C1c2cccc3cc([N+](=O)[O-])cc(c23)C(=O)N1CCN1CCCC1	1.58 µM (active)
CCOc1ccc(-c2c[n+]3c(n2-c2ccccc2)CCCCC3)cc1	inactive
C(=N\NC(=Nc1ccccc1)c1ccccn1)/c1ccccn1	inactive

SMILES	Potency
Cn1c(S(=O)(=O)c2ccc([N+](=O)[O-])cc2)nc(Br)c1Br	inactive
Cc1ccc(Cc2cnc(NC(=O)/C(C#N)=C/c3ccc(-c4cccc([N+](=O)[O-])c4)o3)s2)cc1	20 µM (active)
CCCCC(=O)OCC(=O)C1(O)Cc2c(O)c3c(c(O)c2C(OC2CC(NC(=O)C(F)(F)F)C(O)C(C)O2)C1)C(=O)c1c(OC)cccc1C3=O (configuration not stated)	8.91 µM (active)
CC(C)(C)n1nnnc1C(c1cccs1)N(Cc1ccc(Cl)cc1)CC1CCCO1 (configuration not stated)	inactive
CCc1cc(-c2nnn(CCC3COCCO3)c2CC)ccc1-c1cn(CCc2c[nH]c3ccccc23)nn1 (configuration not stated)	inactive
COc1cccc(C2CC(c3c(-c4ccccc4)c4cc(Cl)ccc4[nH]c3=O)=NN2S(C)(=O)=O)c1OC (configuration not stated)	inactive
C/C(=N\NC(=O)C12CCC(C)(C(=O)O1)C2(C)C)c1ccccc1O (configuration not stated)	inactive
COc1cc2c(C(=O)N3CCOCC3)c(CSc3ccccc3)n(C)c2cc1Br	inactive
O=[N+]([O-])c1ccc(NC(c2ccccc2)c2ccc3cccnc3c2O)cc1 (configuration not stated)	11.2 µM (active)
CCOc1ccc(NC(=O)Nc2nnc(CC(=O)NCc3ccccc3)s2)cc1	inactive
O=C(CNS(=O)(=O)c1ccc([N+](=O)[O-])cc1)N/N=C/c1ccc(O)cc1O	inactive
CC1CCN(C(=O)c2cc3nc(-c4ccccc4)cc(-c4ccccc4)n3n2)CC1	inactive
COc1cccc(CN(C)C(=O)c2ccc(OCC(=O)Nc3cccc(C(F)(F)F)c3)c(OC)c2)c1	17.8 µM (active)
Cc1nn(-c2ccccn2)c2c1C(=O)CC(C)(C)C2N=[N+]=[N-] (configuration not stated)	inactive
Cc1ccc2[nH]c(O)c(N=NC(=O)C3CC3c3ccccc3)c2c1Br (configuration not stated)	inactive
O=C(CSC1=NNC(c2ccccn2)S1)Nc1ccc(C(F)(F)F)cc1 (configuration not stated)	14.1 µM (active)
CCCCC/C=C/C1=CC(=O)C[C@H](c2ccc(OC)c(OC)c2)C1	inactive
COc1ccc(CC(N)c2csc(NC(=O)c3cc(C(C)(C)C)nn3Cc3ccccc3)n2)cc1 (configuration not stated)	inactive
CCN(CC)S(=O)(=O)c1ccc(C)c(NC(=S)N2CCN(c3ccccn3)CC2)c1	inactive
CCC(=O)NC(c1ccco1)c1cc(Cl)c2cccnc2c1O (configuration not stated)	inactive
Cc1ccnc(NC(=O)CCCc2c[nH]c3ccccc23)c1	inactive
Cc1cc(=O)oc2c1c(C)nn2-c1cccc(Cl)c1	inactive
NC(=O)c1cccc(Nc2nc(C(N)Cc3ccc(C(F)(F)F)cc3)cs2)n1 (configuration not stated)	inactive
CCOc1ccc(S(=O)(=O)NCCC(=O)N2CC=C(c3ccccc3)CC2)cc1	inactive
COC(=O)C(Cc1ccc(O)cc1)NC(=O)C(C)Oc1ccccc1 (configuration not stated)	inactive

SMILES	Potency
CC(=O)c1sc(NC(=O)c2cc(-c3ccccc3)nn2-c2ccccc2)nc1C	inactive
O=c1c2c(nc3c(-c4cccc(Br)c4)c[nH]n13)CCCC2	10 µM (active)
Cc1ccccc1N1CCN(Cc2c[nH]c3ccccc23)CC1	inactive
Cn1ncc2c(Nc3cccc(Cl)c3)nc(Nc3cccc(Cl)c3)nc21	inactive
Cn1c(SCC(=O)Nc2cc(Cl)cc(Cl)c2)nnc1-c1ccc2nonc2c1	inactive
CC(C)n1c(NCc2cc(Cl)ccc2O)nc2ccccc21	inactive
O=C(NNC(=O)c1cnccn1)c1ccc(Cl)c(Cl)c1	22.4 µM (active)
COc1ccc(NC(=O)c2oc3ccc(S(=O)(=O)N4CCC5(CC4)OCCO5)cc3c2C)cc1	inactive
Oc1ccc(Cl)cc1Sc1cc(Cl)ccc1O	20 µM (active)
COc1ccccc1-c1cc2nc(-c3ccccc3)cc(N3CCN(C(=O)c4ccoc4)CC3)n2n1	10 µM (active)
COc1cc(Br)cc(/C=N/NC(=O)Cc2ccccc2)c1O	inactive
O=C(CN1C(=O)c2ccccc2S1(=O)=O)Nc1ncc(Cl)cc1Cl	inactive
NS(=O)(=O)c1ccc(N2N=C(c3ccccc3)CC2c2cccc(Cl)c2)cc1 (configuration not stated)	inactive
S=C(NCCCN1CCOCC1)N1CCN(c2nc(-c3ccccc3)cs2)CC1	inactive
COc1cc(/C=C2\COC/C(=C\c3cc(OC)c(OC)c(OC)c3)C2=O)cc(OC)c1OC	1.58 µM (active)
CN(Cc1ccccc1)C1=CC(=[N+]2CCCC2)CC(C)(C)C1	inactive
Cc1cc(C)c2nc(NNC(=O)c3cc(-c4cccs4)nc4ccccc34)sc2c1	inactive
Cn1c(=O)c(C#N)c(-c2ccc(F)cc2)c2cc(C(=O)c3cc(Cl)cc(Cl)c3O)cnc21	inactive
N=c1n(CCN2CCCCC2)c2ccccc2n1CC(O)c1ccc(Cl)c(Cl)c1 (configuration not stated)	20 µM (active)
CC(C)(C)S(=O)(=O)/C(C#N)=N/Nc1ccc(Cl)cc1	25.1 µM (active)
CCn1c(C)nc2cc(C(=O)N/N=C(\C)c3ccc(OC)cc3O)ccc21	inactive
Brc1cnc2nc(SCc3nc4ccccc4[nH]3)[nH]c2c1	inactive
Cc1c(N/N=C(\C#N)C(=O)c2ccccc2)c(=O)n(-c2ccccc2)n1C	11.2 µM (active)
O=C1N(c2ccccc2)C[C@@H]2C[C@@H](c3cc4ccccc4o3)N3CCC[C@@]123	0.355 µM (active)
COc1ccc(C(=O)c2c(C)c3ccccc3n2CC(O)CNC(C)C)cc1 (configuration not stated)	17.8 µM (active)

SMILES	Potency
O=C(CNC(=O)c1cccc(F)c1)N/N=C/c1cc(Br)ccc1OC(=O)/C=C/c1ccco1	inactive
O[C@@H]1[C@@H](O)C=C2CCN3Cc4cc5c(cc4[C@H]1C23)OCO5 (some centres not stated)	6.31 µM (active)
COc1cc2c(O)c3c(c(-c4ccc5c(c4)OCO5)c2cc1OC)C(=O)OC3	inactive
COc1ccc(O)c(/C=N/NC(=O)c2ccc(CSc3nc(C)cc(C)n3)cc2)c1	inactive
COc1ccccc1NC(=S)NC(=O)c1ccc(Cn2cc(Br)cn2)cc1	inactive
COc1ccc(NC2=NCC(Cc3ccc(Br)cc3)S2)cc1 (configuration not stated)	inactive
Cc1ccc(C)c(S(=O)(=O)N2CCN(c3ncnc4sccc34)CC2)c1	inactive
N#Cc1c(NCCN)nc(-c2ccco2)c2c1CCCC2	inactive
Nn1cnnc1N/N=C/c1cc(Br)cc(Br)c1O	inactive
CCOc1ccc(CCNC(=O)c2ccc(OCc3c(C)noc3C)cc2)cc1OCC	inactive
C/C(=N\N=C(N)N)c1ccc(Cl)cc1Cl	inactive
COc1cc(NS(=O)(=O)c2ccc(N/C=C(\C#N)c3nc4cc(Cl)ccc4o3)cc2)nc(OC)n1	14.1 µM (active)
COc1ccc(/C=C2\CN(Cc3ccccc3)C/C(=C\c3ccc(OC)c(O)c3)C2=O)cc1O	10 µM (active)
O=C1/C(=C\c2cc(Cl)c(O)c(Cl)c2)SC(=S)N1Cc1ccccc1	inactive
Cc1ccc(-n2cccn2)c(CN2CCCC(C(=O)c3ccc4c(c3)OCO4)C2)c1 (configuration not stated)	inactive
Oc1ccc(Cl)c2cccnc12	inactive
Cc1ccc2cc(C#N)c(N3CCN(C(=O)c4ccccc4)CC3)nc2c1	inactive
COc1ccc(Cl)cc1S(=O)(=O)N1CCN(C(=O)c2n[nH]c(=O)c3ccccc23)CC1	inactive
O=C(CSc1n[nH]c(-c2ccccn2)n1)Nc1ccc(F)cc1	17.8 µM (active)
COc1cc2nc(N(C)C)nc(N)c2cc1OC	25.1 µM (active)
CC(=O)Nc1cccc(-c2ccnc3c2CC(C)(C(=O)Nc2ccc(Cl)c(C(F)(F)F)c2)O3)c1 (configuration not stated)	28.2 µM (active)
Cc1ccc(Cl)cc1-c1ccc(C=Nc2ccc(N3CCOCC3)cc2)o1	inactive
